The list is not random: actives were taken first. Their share in the collection is about 6.5%.
IL1B secr inh: inflammasome signaling inhibition, IL-1 beta readout | THP-1 LPS/ATP IL-1B secretion, AlphaLISA, 16 h; active compounds read low | 360,000 compounds, 4.7% hits | activity change, % at 57.5 µM; in the data active = activity change below about -50%; inconclusive = mostly about -30% to -49%; also: % is scaled to controls: 0 for no effect and ±100 for the full control effect
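Secreted IL-1B measured by AlphaLISA bead assay after 16 h compound exposure of THP-1 cells; compounds (final up to 57.5 uM) added 1 h before LPS (250 ng/mL) and ATP (1.25 mM) stimulation; lower signal means less secretion.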
Giardia killer: kills Giardia lamblia; Giardia lamblia trophozoite viability; activity change, % at 7.66 µM, hits read low; 340,000 compounds, 0.15% hits; AID 540267; in the data active = activity change below about -80%; inconclusive = between about -30% and that limit;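 also: parasites exposed to compound for two days anaerobically before the ATP read; % is scaled to controls: 0 for no effect and ±100 for the full control effect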
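ATP-content bioluminescence gauges trophozoite survival. Cells (100/well) receive compound and incubate anaerobically for 48 hrs at 37 deg C; detection reagent follows for 15-30 min at room temperature.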
HepG2 tox: kills HepG2 cells in TGF-b inhibitor counter-screen | AID 588856 | HepG2 CAGA-GFP viability, ATP luminescence, 18 h | 410,000 compounds, 0.76% hits | Potency, µM (doses to about 46.1 µM), for the others: at the top dose activity change, negative = cytotoxicity, usual class: cytotoxic; also: potency is read from the fitted curve at half-maximal effect
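HepG2 CAGA-GFP cells (1000/well, DMEM with 1% FBS) received compound, then TGF-beta at 500 pg/mL final, and were incubated 18 hours at 37 degrees C. Viability was read by CellTiter-Glo luminescence. Media-only wells were set as complete cell-killing and DMSO as no toxicity.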
TGFb SMAD3 inh: inhibitors of TGF-b signaling; AID 588855; 410,000 compounds, 1.2% hits; HepG2 CAGA-GFP TGF-b/SMAD3 reporter, GFP fluorescence, 18 h; TGF-beta stimulated, 500 pg/mL final; Potency, µM (top dose mostly 46.1 µM), without a hit: at the top dose activity, negative = inhibition, actives largely listed as inhibitors; also: potency is read from the fitted curve at half-maximal effect; % is scaled to controls: 0 for no effect and ±100 for the full control effect; nearly all actives have a fitted effect of over 65% in size
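Read-out: total well GFP (ex488/em500-530) summed from mean per-cell fluorescence. Cells: HEPG2 CAGA-GFP, 1% FBS DMEM, 18 h at 37 degrees C with 500 pg/mL final TGF-beta. Unstimulated wells served as the full-inhibition control; stimulated DMSO wells = 0%.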
HT1080 IDH1KD tx: toxicity to HT-1080 IDH1 knockdown cells (counter line). 360,000 compounds, 2% hits. Potency, µM (doses to about 46.1 µM), for inactives: at the highest dose activity, negative = toxicity, usual class: cytotoxic. HT-1080 IDH1 knockdown viability, ATP luminescence, 48 h;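 also: potency is read from the fitted curve at half-maximal effect; 0% = DMSO wells and -100% = cell-free medium wells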
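HT-1080-IDH1KD cells (IDH1 knocked down), 750/well in RPMI with 5% FBS, treated with compound 48 h at 37 degrees C. Viability by CellTiter-Glo luminescence, normalised to DMSO and no-cell wells; concentration-response curves classed.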
HT1080-NT tox: kills 2HG-producing HT-1080-NT fibrosarcoma cells. Potency, µM (series often up to 46.1 µM), for inactives: at the top dose activity, negative = less viability, hits mostly cytotoxic. HT-1080-NT fibrosarcoma viability, CellTiter-Glo ATP luminescence, 48 h. 360,000 compounds, 1.6% hits. AID 686970;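 also: NT is the 2HG producing partner of a matched IDH1 knockdown line; potency is read from the fitted curve at half-maximal effect; 0% = DMSO-treated cells and -100% = media-only wells without cells; nearly all actives have a fitted effect of over 55% in size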
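Compounds were tested in concentration-response format on HT-1080-NT cells for 48 hours at 37 degrees C. Cell viability came from CellTiter-Glo luminescence; curves were classified by r2, response magnitude and activity.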
An asterisk follows results filed as active; ? = inconclusive; . = not tested or not shown. Unless noted, calls follow the shape of the dose curve; as a rule, active = well fitted curve in the direction sought with a large enough effect; inconclusive = small, poorly fitted or top-dose-only effect, or another doubt; inactive = no such curve, though single readings can be large; an effect the other way counts as inactive or inconclusive.

SMILES	IL1B secr inh	Giardia killer	HepG2 tox	TGFb SMAD3 inh	HT1080 IDH1KD tx	HT1080-NT tox
CC1CCOC(=O)C=CC=CC(=O)OC2CC3OC4C5OC5(C)C(O)CC4(COC(=O)C1O)C2(C)C31CO1 (centres undefined)	-103.7*	10.7	10.9%	0.282µM*	.	?
CC12CCC(O)CC1CCC1C2CCC2(C)C(C3=CC(=O)OC3)C(O)CC12O (centres undefined)	-73.9*	-18.9	-63.7%	10µM*	1.64µM*	?
Cc1ccccc1C(=O)N1Cc2ccccc2-n2nncc2C1	28.9	.	-2.6%	-2.5%	5.2%	-2.0%
Cn1cc(NC(=O)CCl)cn1	-101.5*	-8.8	-21.9%	?	?	?
COc1ccc(C(=O)N2CCOCC2)cc1S(=O)(=O)N1CCC(C)CC1	12.8	4.7	8.2%	11.0%	14.6%	14.4%
COc1ccc2[nH]c3c(c2c1)CCN=C3C	-3.3	8.9	-34.6%	14.8%	0.3%	19.0%
CCCC[C@@H](C)C[C@@H](C)C(=O)N(C)[C@@H](CC(C)C)C(=O)N[C@H](C(=O)N(C)[C@H](C(=O)N1C[C@@H](O)C[C@H]1C(=O)N1C(=O)C=C[C@@H]1C)C(C)C)C(C)OC(C)=O (some centres undefined)	-112.8*	10.8	-112.8%	?	0.116µM*	0.0291µM*
COC(=O)C1=C(c2ccc(OCc3ccccc3)cc2)C[C@@H]2CC[C@H]1N2C(=O)NCc1ccccc1	-0.2	7.6	0.7%	?	-21.8%	0.8%
Cc1c(P(=S)(c2ccccc2)c2ccccc2)[n+]2ccccc2n1C	-1.3	?	0.3%	-5.8%	-20.4%	-21.7%
CC1CCCCC1NC1CCN(C)CC1 (centres undefined)	-13.2	-19.1	-0.3%	28.2%	-6.2%	-10.2%
Cc1ccc(-n2sc3ccccc3c2=O)cc1	-103.0*	-9.1	-104.1%	?	?	?
COC(=O)C1=C(c2cc3ccccc3s2)C[C@@H]2CC[C@H]1N2C(=O)N1CCCCC1	16.3	1.5	-7.2%	?	8.2µM*	?
CN1CCC(N(C)c2ncnc3ccc(Br)cc23)CC1	-18.1	-3.0	-24.5%	10.3%	-10.1%	-11.1%
CCN(CC)c1ccc(N=Cc2c(O)n(-c3cc(OC)ccc3OC)c(=O)[nH]c2=O)cc1	28.4	-1.9	0.0%	0.0%	-0.7%	?
O=C1C=C2C=C[C@@H]3CC2(O1)[C@H]1CCCCN31	-95.9*	7.8	-19.7%	-15.8%	?	-25.1%
C[C@]12CC[C@H](O)C[C@H]1CC[C@@H]1[C@@H]2C[C@@H](O)[C@]2(C)[C@@H](C3=CC(=O)OC3)CC[C@]12O	-65.8*	-3.4	-55.6%	10µM*	0.82µM*	2.06µM*
O=C1/C(=C/c2cccc([N+](=O)[O-])c2)N2CCC1CC2	-67.7*	13.9	-16.2%	5.2%	-3.1%	-7.0%
Cc1nn(-c2cc(C(F)(F)F)ccn2)c(=O)o1	7.4	-17.8	101.4%	0.0%	4.1%	7.0%
C[C@]12CC[C@H](O)C[C@H]1CC[C@@H]1[C@@H]2CC[C@]2(C)[C@@H](C3=CC(=O)OC3)CC[C@]12O	?	-0.6	-42.3%	?	0.259µM*	0.517µM*
CC(=O)OC1CCC2(C)C(=CC(=O)C3C2CCC2(C)C(OC(C)=O)CCC32)C1 (centres undefined)	13.0	7.9	-23.0%	-3.8%	8.1%	10.0%
COc1ccc(C(=O)O/N=C(/C(N)=O)P(=O)(OC(C)C)OC(C)C)cc1	.	-1.4	-36.1%	-0.3%	?	?
O=C1NC(=O)N(CCc2ccc(F)cc2)C(=O)/C1=C\C=C\c1ccccc1	-23.8	13.2	-1.5%	-21.5%	18.6%	13.9%
CN(CCc1ccccc1)C(=O)c1ccc(NC(=O)Cc2cccc([N+](=O)[O-])c2)cc1	-50.8*	-7.3	25.1%	?	1.3%	-6.1%
CCc1ccc(NC(=O)c2cccn(Cc3cccc([N+](=O)[O-])c3)c2=O)cc1	.	.	-23.5%	-7.4%	.	.
Clc1ccc(Cc2nn3c(Cn4nnc5ccccc54)nnc3s2)cc1	-1.4	-12.1	-29.6%	22.7%	?	-4.3%
SMILES	IL1B secr inh	Giardia killer	HepG2 tox	TGFb SMAD3 inh	HT1080 IDH1KD tx	HT1080-NT tox
CC(C)(C)N1CC(C(=O)c2ccccc2)C1c1ccccc1 (centres undefined)	-80.2*	5.4	-10.9%	-4.1%	?	-6.7%
COC(=O)C1=C(c2ccc(-c3ccccc3)c(F)c2)C[C@@H]2CC[C@H]1N2C(=O)N1CCOCC1	?	-27.4	-12.1%	-21.4%	-6.5%	-7.6%
O=C1NCN(c2ccccc2)C12CCN(C(c1cccc3ccccc13)c1nnnn1C1CCCC1)CC2 (centres undefined)	-62.0*	.	-14.5%	?	?	?
Cc1cccc(NC(=O)Oc2ccc(Cl)c3cccnc23)c1	19.4	.	2.82µM*	?	-9.3%	-5.1%
CCOC(=O)c1ccccc1NC(=O)N(Cc1ccc(CC)cc1)Cc1cn[nH]c1-c1ccc(OC)cc1	.	.	-10.5%	?	.	.
CC1=CC2OC3CC4OC(=O)C=CC=CC(=O)OCCC(C)C(O)C(=O)OCC2(CC1)C4(C)C31CO1 (centres undefined)	-103.0*	?	.	0.0%	.	0.164µM*
CN1CC(C(=O)c2ccccc2)C(c2ccccc2)C1 (centres undefined)	-12.9	3.5	-1.6%	1.2%	19.1%	8.6%
O=C1/C(=C\c2ccncc2)N2CCC1CC2	-5.4	-4.9	-30.4%	2.9%	-4.2%	-1.5%
COc1cccc(C(c2nnnn2C2CCCCC2)N2CCC3(CC2)C(=O)NCN3c2ccccc2)c1OC (centres undefined)	.	.	-3.3%	22.4µM*	?	?
C[C@]12CC[C@@H]3c4ccc(O)c(O)c4CC[C@H]3[C@@H]1CC[C@@H]2O	?	6.7	-48.7%	?	?	?
CC1=CC2OC3CC4OC(=O)C=CC=CC(C(C)O)OCC(O)C5(C)OC5C(=O)OCC2(CC1O)C4(C)C31CO1 (centres undefined)	-116.5*	-7.1	-7.5%	0.159µM*	.	0.366µM*
CCC(=O)Nc1ccccc1	0.3	12.5	1.8%	1.9%	4.3%	0.5%
Cc1c(P(=S)(c2ccccc2)c2ccccc2)[n+]2ccccc2n1C/C=C/c1ccccc1	.	.	20µM*	?	.	.
COC(=O)C1=C(c2ccc(-c3ccccc3)c(F)c2)C[C@@H]2CC[C@H]1N2C(=O)N1CCCC1	-69.3*	7.5	-27.6%	?	-26.4%	-18.9%
Cc1ccc(-c2nc(N(C)C3CCN(C)CC3)c3ccccc3n2)cc1	-89.7*	6.7	12.6µM*	?	15.8µM*	12.6µM*

Assay outcomes (PubChem BioAssay)
